Cycloheximide cs: counter-screen hit for Shiga toxin inhibitors, cycloheximide. cell reporter, cycloheximide protein synthesis inhibition counterscreen. max response, %. 12% of 300,000 active. AID 2314; in the data active = max response mostly above about 13%, no sharp cut-off; inactive = mostly below about 14%; also: read at 38.3 µM for the half of the compounds with a filed dose
Pf growth 48h: P. falciparum growth inhibition at 48 hours (one generation); P. falciparum luciferase growth in erythrocytes, 48 h; Potency, µM (series often up to 28.7 µM), hits mostly inhibitors; 5.9% of 310,000 active
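Read-out is firefly luciferase luminescence from an integrated reporter in P. falciparum, so falling signal marks reduced parasite growth. Infected erythrocytes were at 2% hematocrit and 0.1% parasitemia (final) in Albumax-supplemented RPMI 1640.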
Pf growth 96h: inhibits malaria parasite growth, 96 h; P. falciparum luciferase reporter growth, 96 h; Potency, µM (top dose mostly 28.7 µM), most hits filed as inhibitors; 6.9% of 320,000 active; AID 504834
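96 h incubation, 37 C, 5% CO2, of luciferase-reporter P. falciparum-infected RBCs (2% hematocrit, 0.05% parasitemia final) with test compounds; endpoint luminescence.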
Shiga inhibitor: Shiga toxin inhibition | Vero cells, Shiga toxin protein synthesis inhibition reporter | AID 2315 | 9.2% of 290,000 active | inhibition, % at 38.7 µM; in the data active = inhibition mostly above about 28%, no sharp cut-off; inactive = mostly below about 43%
A number is an active result; 0 = inactive; ? = inconclusive; - = not tested or not shown. Compounds with a hit are over-represented: about 21% of the library has one in this group of screens. Unless noted, calls follow the shape of the dose curve; as a rule, active = well fitted inhibition curve with a large enough effect; inconclusive = small, poorly fitted or top-dose-only effect, or another doubt; inactive = no such curve, though single readings can be large or run the other way.

SMILES	Cycloheximide cs	Pf growth 48h	Pf growth 96h	Shiga inhibitor
O=C(c1cnn2c(C(F)(F)F)cc(-c3ccccc3)nc12)N1CCCc2ccccc21	0	0	-	0
COc1cc(CNc2ncc(-c3ccc(Br)cc3)n2C)cc(OC)c1O	0	?	?	-
COc1ccc(C2CC(=O)c3cnc(Nc4cc(C)cc(C)c4)nc3C2)cc1 (stereo not drawn)	0	?	?	0
COC(=O)CSc1nnc(CNC(=O)c2ccc(OC)c(OC)c2)n1C	0	0	0	0
O=C(COC(=O)c1ccco1)NCc1ccccc1Cl	32.4	0	0	85.7
Cc1ccc(S(=O)(=O)N(C)CC(=O)Nc2cc(C)ccn2)cc1	-	0	0	-
S=C(NCC1CC1)N/N=C/c1ccccc1Cl	0	?	?	25.7
Cc1cc(C)n(-c2ccc(C(=O)NCC(c3ccco3)N3CCCC3)cc2)n1 (stereo not drawn)	-	?	5.22µM	-
CC1=CCC(C(C)(C)O)CC1 (stereo not drawn)	-	0	0	-
Cc1cccc(NC(=O)c2cnn(C)c2)c1C	0	0	0	0
COC(=O)c1sc(NC(=O)/C=C/c2ccc(C)o2)nc1C	33	0	0	56
CN(C(=O)c1ccncc1)c1nnc(-c2ccccn2)s1	35	0	0	0
CC(C(=O)NCc1cccnc1)c1ccc([N+](=O)[O-])cc1 (stereo not drawn)	0	0	0	0
CCN(CC)CCNC(=O)CNC(=O)c1nn(-c2ccc(OC)c(OC)c2)c(=O)c2ccccc12	0	0	?	0
COc1ccccc1C(=O)ON=C1c2ccccc2-c2ccccc21	19	0	1.7µM	0
COCCN(Cc1cc2cc(C)ccc2n2nnnc12)C(=S)Nc1cccc(C)c1	0	5.2µM	0	0
CCOc1ccc(C(=O)/C=C/Nc2ccc(S(=O)(=O)N=C(N)N)cc2)cc1	23	0	0	62
c1ccc(-c2ccc(C3=Nn4c(nnc4-c4cccs4)SC3)cc2)cc1	0	9.28µM	13.1µM	0
CCc1noc(C)c1C(=O)OC(C)C(=O)Nc1ccccc1OC (stereo not drawn)	-	?	0	-
COc1cc(/C=N/NS(=O)(=O)c2ccc(C)c([N+](=O)[O-])c2)ccc1O	36	0	0	122
O=C(NCC1CC1)C1(C(F)(F)F)CC(CCCO)CCCO1 (stereo not drawn)	0	-	-	0
Cc1cccc(C(=O)NC2CC3CCCC(C2)N3C(=O)Nc2ccccc2)c1 (stereo not drawn)	0	0	0	0
Cc1ccc(CNC(=O)C23CN(Cc4ccccc4)CC2C(c2ccc([N+](=O)[O-])cc2)=NO3)o1 (stereo not drawn)	0	?	?	0
S=c1[nH]nc(-c2cccs2)n1/N=C/c1cn(-c2ccccc2)nc1-c1ccccc1	0	?	?	0
O=C(NC(Cc1c[nH]c2ccccc12)C(=O)N/N=C/c1cccc2ccccc12)c1cccs1 (stereo not drawn)	0	?	0	0
SMILES	Cycloheximide cs	Pf growth 48h	Pf growth 96h	Shiga inhibitor
Cc1ccc(-c2cc(-c3ccccc3Cl)[nH]n2)c(O)c1	51	?	0	128
Cc1ccc(S(=O)(=O)N2CCC(=O)CC2)cc1	0	0	0	0
CCNC(=O)COC(=O)c1cccc(Br)c1	0	0	0	0
COc1ccc(C)c2sc(NC(=O)CCS(=O)(=O)c3ccccc3)nc12	0	0	5.2µM	0
CCn1nnnc1SCC(=O)Nc1nc(C)c(C)s1	29	0	?	44
Cc1nc(NC2=NCN(C3CCCCC3C)CN2)nc2ccccc12 (stereo not drawn)	0	13µM	?	0
CC/C(=N/NC(=O)c1ccc(Br)cc1)c1ccc(OCCN2CCOCC2)cc1	0	0	?	52
CCOc1ccc(C(=O)/C=C/c2cn(CN3CCN(C)CC3)c3ccccc23)cc1	31	0	?	61
O=C(/C=C/c1ccccc1[N+](=O)[O-])NCc1ccncc1	0	0	?	0
Cc1cc(C)c(-c2cc(C)nc3ncnn23)c(C)c1	0	0	0	0
COc1ccc(-c2nnc(SCC(=O)c3ccc[nH]3)o2)cc1	36	0	-	151
CCN(CC)c1ccc(N=Cc2c(C)[nH]c3ccccc23)cc1	0	1.85µM	4.65µM	0
CC(Nc1ccnc2cc(Cl)ccc12)c1ccc(S(N)(=O)=O)cc1 (stereo not drawn)	0	1.9µM	2.3µM	0
OCC(O)CS (stereo not drawn)	-	0	0	-
